# Measured values as given in PubChem BioAssay (NCI).
# The panel holds about 79,000 compounds, 15% with a hit somewhere; the sample as a whole holds those more often. Values without a mark were called inactive. Activity calls are given as the source filed them. Cut-off read from the data, not from the text of the source: active = growth inhibition above about 70%; inactive = the rest.
# What was measured:
# [1] = NCI Yeast Anticancer Drug Screen. Data for the rad50 strain (AID 155);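 note: 0% = growth of vehicle-only cultures of the same strain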; details: S. cerevisiae rad50 strain growth inhibition, active compounds read high
# Procedure, shortened: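 Vehicle-treated cultures provide the reference for the growth inhibition reported for compound-exposed, repair-deficient yeast.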
# [2] = NCI Yeast Anticancer Drug Screen. Data for the mec2-1 strain (AID 157); details: S. cerevisiae mec2-1 strain, active compounds read high
# Procedure, shortened: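 Cells of the genetically defined mec2-1 yeast strain are incubated with test compound. Inhibition of growth is calculated against vehicle-treated controls.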
# [3] = NCI Yeast Anticancer Drug Screen. Data for the sgs1 mgt1 strain (AID 161);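 note: 0% = growth of cultures given vehicle only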; details: S. cerevisiae sgs1 mgt1 strain, active compounds read high
# Procedure, shortened: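 Genetically altered yeast, compound exposure, growth inhibition relative to vehicle.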
# [4] = NCI Yeast Anticancer Drug Screen. Data for the cln2 rad14 strain (AID 165);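 note: 0% = growth equal to vehicle treated cultures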; details: S. cerevisiae cln2 rad14 strain, active compounds read high
# Procedure, shortened: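 The screen exposed genetically defined yeast (cln2 rad14) to test compounds and scored growth inhibition relative to vehicle-treated controls.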
# [5] = NCI Yeast Anticancer Drug Screen. Data for the bub3 strain (AID 167); details: S. cerevisiae bub3 mutant strain, active compounds read high
# Procedure, shortened: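 Mutant yeast screening strain plus compound; vehicle-treated cultures serve as the 0% inhibition reference.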
# [6] = NCI Yeast Anticancer Drug Screen. Data for the mlh1 rad18 strain (AID 175); details: S. cerevisiae mlh1 rad18 strain growth inhibition, active compounds read high
# Procedure, shortened: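 Compound-treated yeast growth, normalised to vehicle controls. Strain bears defined DNA repair mutations.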
# [7] = at 5.0 µM (retest, dose inferred, filed as 0.5)
# [8] = at 50.0 µM (retest, dose inferred, filed as 5.0)
Structure (SMILES),"growth inhibition [1, 7]","growth inhibition [1, 8]",growth inhibition ([1]; at 50.0 µM),"growth inhibition [2, 7]","growth inhibition [2, 8]",growth inhibition ([2]; at 50.0 µM),"growth inhibition [3, 7]","growth inhibition [3, 8]",growth inhibition ([3]; at 50.0 µM),"growth inhibition [4, 7]","growth inhibition [4, 8]",growth inhibition ([4]; at 50.0 µM),"growth inhibition [5, 7]","growth inhibition [5, 8]",growth inhibition ([5]; at 50.0 µM),"growth inhibition [6, 7]","growth inhibition [6, 8]",growth inhibition ([6]; at 50.0 µM)
O=C1NC(=O)c2cccc3cccc1c23,20%,68%,88.4% (active),7%,25%,52.6%,4%,37%,80.3% (active),-5%,20%,64.5%,3%,22%,63.1%,7%,55%,84.5% (active)
O=C(OCCC1CCCCC1)c1cc([N+](=O)[O-])cc([N+](=O)[O-])c1,4%,79% (active),83.1% (active),13%,76% (active),75% (active),10%,70% (active),90.3% (active),6%,71% (active),80.5% (active),5%,82% (active),88.5% (active),12%,86% (active),89.8% (active)
CN(C)CCSCCN1c2ccccc2Sc2ccc(Cl)cc21,-5%,99% (active),57.5%,-2%,99% (active),99.7% (active),-16%,99% (active),98.6% (active),-8%,99% (active),99% (active),4%,99% (active),99.2% (active),5%,99% (active),99.5% (active)
O=C(c1ccccc1)N(c1ccccc1)c1ccc2ccccc2c1,-3%,16%,5.8%,-3%,21%,-6.1%,-5%,77% (active),12%,-35%,30%,12.3%,13%,67%,21.8%,-12%,67%,-1.8%
C/C(=N/NC(N)=S)C(C)C,11%,37%,14.3%,2%,2%,-9.9%,2%,3%,-11.1%,4%,-5%,37.6%,1%,-3%,17.4%,2%,-2%,4.8%
CCOc1ccc2c(c1)[n+]([O-])c(S(=O)(=O)c1ccc(C)cc1)c(N)[n+]2[O-],-5%,63%,91.2% (active),18%,77% (active),48.3%,30%,88% (active),90.8% (active),13%,55%,90.3% (active),37%,97% (active),93.3% (active),20%,85% (active),94.2% (active)
O=C(CCc1ccccc1)OCC1OC(OC(=O)CCc2ccccc2)C(OC(=O)CCc2ccccc2)C(OC(=O)CCc2ccccc2)C1OC(=O)CCc1ccccc1 (configuration not stated),1%,4%,25.6%,0%,-2%,21.4%,-3%,-22%,19.7%,0%,-1%,-0.4%,2%,1%,-6.35%,-3%,3%,45.4%
CC(=O)Oc1ccc(/C=C2\N=C(c3ccccc3)OC2=O)c(OC(C)=O)c1,4%,75% (active),15.3%,1%,55%,4.25%,-4%,36%,10.8%,2%,37%,25.8%,-2%,79% (active),9.55%,0%,77% (active),1.05%
O=S(=O)(c1cc(Br)ccc1O)c1cc(Br)ccc1O,94% (active),99% (active),99.8% (active),99% (active),100% (active),99.8% (active),89% (active),99% (active),99.8% (active),99% (active),100% (active),99.5% (active),99% (active),100% (active),99.7% (active),98% (active),99% (active),99.5% (active)
